In PubChem BioAssay AID1727 (National Center for Advancing Translational Sciences (NCATS), 2009):
The source made the active and inactive calls. Calls come from the whole dose curve; as a rule, active = well fitted curve in the direction sought with a large enough effect; inactive = no such curve, though single readings can be large or run the other way.

Biological target: Epidermal growth factor receptor (Homo sapiens) (UniProt P00533)
Assay: Assay for Inhibitors of the ERK Signaling Pathway using a Homogeneous Screening Assay: EGFR L858R Kinase Inhibition
Conditions: EGFR L858R kinase biochemical inhibition assay; series mostly up to 21.9 µM; activity, negative = inhibition: at the top concentration
Description: qHTS Assay for Inhibitors of the ERK Signaling Pathway using a Homogeneous Screening Assay
NIH Chemical Genomics Center [NCGC]
NIH Molecular Libraries Screening Centers Network [MLSCN]
Assay Submitter (PI): Dr. Wei Zheng, NCGC/NIH
The Ras/extracellular-signal-regulated kinase (ERK) mitogen activated protein (MAP) kinase signaling pathway (ERK1/2 cascade) plays is a key role in transmitting signals from the cell surface to the nucleus (Nishida and Gotoh 1993; Chang and Karin, 2001). The cascade is initiated by the small G-protein Ras, which recruits Raf […], where activation occurs. Alternatively, this pathway can be activated by elevating intracellular cAMP.
Activation of the ERK pathway is essential in increased cell division and cell survival. Sustained and constitutive activation of the ERK pathway, however, has been linked to uncontrolled cell proliferation, increased cell survival, and tumor progression. Thus, the ERK has been as an attractive target for cancer chemotherapy in the past few years (Sebolt-Leopold and Herrera, 2004). Given its physiological and pathological importance, assessment of ERK phosphorylation has been broadly performed in both basic research and drug discovery. Most assays for the measurement of ERK phosphorylation use the antibody-based detection methods, such as western blot and ELISA. These assays require multiple reagent additions with cell wash steps and are not suitable for high-throughput screening.
The current cell-based ERK phosphorylation assay was performed using AlphaScreen platform. AlphaScreen is a two bead-based proximity-dependent chemical energy transfer luminescent assay platform. The assay reagents (ERK SureFire(TM) kit) were supplied from TGR BioSciences (Australia). In the presence of specific antibodies, phosphorylated ERK will bring "donor" and "acceptor" beads to a proximity range (<200 nm), and subsequently lead a chemical luminescent reaction upon exciting donor beads with 680 nm laser. To validate pathway hits from the cell-based assay, enzyme assays consisting of EGFR tyrosine kinase, Raf and MEK were used as a means of deciphering the enzymes of target for the prioritized group of compounds derived from the HEK-293 cell based assay. The compounds were tested against significant members of the ERK signaling pathway EGFR and EGFR mutants (EGFR L858R, EGFR T790M, and EGFR L858R T790M). In order to establish the specificity of the prioritized compounds for EGFR and EGFR mutants, the compounds were also assayed against other important ERK signaling pathway enzymes, c-RAF and MEK-1.
NCGC Assay Protocol Summary:
The HTRF kinase assay (components supplied as kit by Cisbio) was chosen for the EGFR and EGFR mutant enzyme assays that applied the time resolved fluorescence resonance energy transfer (TR-FRET) principle. A peptide substrate is labeled with a biotin that can bind to XL665 labeled streptavidin and the anti-phosphoresidue antibody is labeled with Eu+. Upon phosphorylation of the substrate, the antibody binds to phosphorylated substrate that enables TR-FRET detection in homogenous assay format.
An HTRF Kinease TK assay kit (Cisbio, Bedford, MA) was used to develop the EGFR and EGFR mutant assays (Harbert et al., 2008. Harbert C, Marshall J, Soh S, Steger K. Development of a HTRF Kinase Assay for Determination of Syk Activity. Current Chemical Genomics. 1: 20-26. 2008). EGFR and EGFR mutants were obtained from Invitrogen. The assay buffer was composed of 50 mM HEPES (pH 7.0), 5 mM MgCl2, 5mM DTT, 0.1 % NaN3, 0.1 % BSA and 0.1 mM orthovanadate.
The HTRF assays were preformed according to the HTRF Kinease TK kit. Optimization for each enzyme was preformed in 384 well format (data not included). All reagents were dispensed into 1536 well plates.
(1) Enzyme, […] EGFR at 3 nM final
(2) Compound, 22 nl, Library Compounds in 0.128 to 10 mM titration series or control
(3) Reagent, 1.5 ul 10 uM ATP and 0.25 uM substrate final
(4) Incubation for 30 min, Ambient conditions
[…]

Epidermal growth factor receptor (Homo sapiens), sequence (P00533 whole entry L858R, looked up): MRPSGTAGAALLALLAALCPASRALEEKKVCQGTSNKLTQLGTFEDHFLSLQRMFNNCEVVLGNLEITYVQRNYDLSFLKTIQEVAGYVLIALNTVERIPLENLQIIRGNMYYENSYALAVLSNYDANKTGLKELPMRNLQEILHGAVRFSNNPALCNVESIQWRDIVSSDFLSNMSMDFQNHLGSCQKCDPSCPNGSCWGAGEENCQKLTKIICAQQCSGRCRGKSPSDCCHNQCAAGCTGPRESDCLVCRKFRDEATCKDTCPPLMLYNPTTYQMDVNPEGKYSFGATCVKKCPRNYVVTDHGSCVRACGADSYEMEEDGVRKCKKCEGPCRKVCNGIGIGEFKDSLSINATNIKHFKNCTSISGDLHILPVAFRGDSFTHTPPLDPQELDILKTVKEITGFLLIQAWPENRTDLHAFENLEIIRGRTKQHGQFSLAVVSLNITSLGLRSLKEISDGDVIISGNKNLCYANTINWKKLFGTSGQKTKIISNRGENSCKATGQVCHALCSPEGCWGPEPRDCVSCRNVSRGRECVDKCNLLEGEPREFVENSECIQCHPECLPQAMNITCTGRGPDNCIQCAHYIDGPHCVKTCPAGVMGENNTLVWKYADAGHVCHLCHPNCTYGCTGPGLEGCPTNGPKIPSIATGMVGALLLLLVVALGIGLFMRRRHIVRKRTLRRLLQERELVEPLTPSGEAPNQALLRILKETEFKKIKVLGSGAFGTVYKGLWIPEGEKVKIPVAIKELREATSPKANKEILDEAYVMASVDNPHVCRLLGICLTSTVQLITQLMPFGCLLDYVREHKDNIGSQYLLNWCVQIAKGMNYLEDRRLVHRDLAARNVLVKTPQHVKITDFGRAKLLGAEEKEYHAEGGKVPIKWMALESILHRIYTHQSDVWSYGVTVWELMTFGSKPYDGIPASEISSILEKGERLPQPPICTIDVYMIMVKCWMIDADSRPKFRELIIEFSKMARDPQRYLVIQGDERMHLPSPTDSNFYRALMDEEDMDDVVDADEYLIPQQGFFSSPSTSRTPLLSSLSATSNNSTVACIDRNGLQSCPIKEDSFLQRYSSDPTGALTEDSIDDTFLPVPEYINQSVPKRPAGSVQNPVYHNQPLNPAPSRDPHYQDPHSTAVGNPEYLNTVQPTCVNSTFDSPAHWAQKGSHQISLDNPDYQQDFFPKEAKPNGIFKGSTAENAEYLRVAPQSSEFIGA

activity, negative = inhibition, inactive:
CNc1cccc2c1C(=O)c1ccccc1C2=O -2.12%
Cn1nc(-c2ccccn2)nc2c(=O)n(C)c(=O)nc1-2 3.73%
CCn1c(=O)c2[nH]c(-c3ccccc3)nc2n(CC)c1=O -11.3%
Cn1nc(-c2ccc(Cl)cc2)nc2c(=O)n(C)c(=O)nc1-2 -1.74%
O=C1c2ccccc2C(=O)c2c(NCCCN(CCO)CCO)cccc21 -1.94%
CN(C)c1cccc2c1C(=O)c1ccccc1C2=O 0.987%
COc1ccc(C(=O)c2ccc(Cl)c([N+](=O)[O-])c2)cc1 -9.07%
Cn1c(=O)[nH]c2nnc(-c3ccc(Cl)c(Cl)c3)nc2c1=O -2.48% [at 65.8 µM]
O=C1c2ccccc2C(=O)c2c1cccc2N1CCCC1 -7.13%
CCN(CC)CCC(=O)Nc1cccc2c1C(=O)c1ccccc1C2=O -11.8%
O=C(Nc1nc(-c2ccccc2)cs1)c1ccc(N2CCOCC2)c([N+](=O)[O-])c1 -3.33% [at 65.8 µM]

Potency, inactive:
N#C/C(=C(/N)Sc1ccc(N)cc1)c1ccccc1C(F)(F)F

Potency, active:
Fc1ccc(Nc2ncnc3sc4c(c23)CCC4)cc1F 44.7 nM
CS(=O)(=O)CCNCc1nc(-c2ccc3ncnc(Nc4ccc(OCc5cccc(F)c5)c(Cl)c4)c3c2)cs1 50.1 nM
Cc1ccc(NNc2c(C)nc3ccccc3nc2=O)cc1 3160 nM
Cc1ccc2nc(=O)c(NNc3ccccc3)cnc2c1 631 nM
Cc1nc2ccccc2nc(=O)c1NNc1ccccc1 631 nM
